# A number with no mark means an inactive call. Results filed as inconclusive are left out. A call without a number means that no potency is given here. The source made the active and inactive calls. Unless noted, calls come from the whole dose curve; as a rule, active = well fitted curve in the direction sought with a large enough effect; inconclusive = small, poorly fitted or top-dose-only effect, or another doubt; inactive = no such curve, though single readings can be large; an effect the other way counts as inactive or inconclusive.
# Tests used:
# [1] = molecular target: Cytochrome P450 2C19 (Homo sapiens) (UniProt P33261); experiment: qHTS Assay for Inhibitors and Substrates of Cytochrome P450 2C19 (AID 899); details: recombinant CYP2C19, luciferin-H EGE luminescence; series mostly up to 11.4 µM; note: nearly all actives have a fitted effect of over 60% in size; note: potency is the fitted concentration of half-maximal effect
# Procedure, shortened: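 Signal comes from luciferase acting on luciferin released by CYP2C19-mediated hydroxylation of Luciferin-H EGE, 10uM (KM). Assay mix: 5nM enzyme, 50mM KPO4; 60 min at 37C with NADPH regeneration. Data normalized against 57uM ketoconazole.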
# [2] = qHTS Assay for Identification of Small Molecule Agonists for Hypoxia Response Element Signaling Pathway (AID 914; active = well fitted activation curve with a large enough effect in the signal ratio, with a control signal flat, not every such curve was filed as active; the % refers to the signal ratio); details: ME-180 (cervical carcinoma) HRE-bla reporter, beta-lactamase ratio, CoCl2, 17 h; hits give high values
# Procedure, shortened: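 Read-out: CCF4 FRET ratio of 460nm to 530nm emission (excitation 405nm) after 2.5 hours at room temperature, taken from HRE-bla ME-180 cells that had been exposed to compound and EC50 CoCl2 for 17 hours.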
# [3] = Confirmation and Secondary Assay for Modulators of Hemoglobin Beta Chain Splicing at IVS2 654 locus (AID 910); details: HeLa EGFP-654 splicing reporter, GFP fluorescence, 48 h; series mostly up to 46.1 µM;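 note: HeLa cells stably carrying EGFP split by mutant beta-globin IVS2-654 intron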
# Procedure, shortened: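 HeLa cells stably expressing EGFP interrupted by β-globin IVS2-654 intron, seeded overnight in Opti-MEM/2% FCS, then treated 2 days at 37 °C. Restored splicing read as total peak GFP intensity per well by laser scanning cytometry (488 nm excitation, 500–520 nm emission); 500 nM antisense PNA as control.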
# [4] = Confirmation and Secondary Assay for Modulators of Hemoglobin Beta Chain Splicing at IVS2 705 locus (AID 930); details: HeLa EGFP-705 splicing reporter, GFP fluorescence, 48 h; series mostly up to 46.1 µM;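 note: HeLa cells stably expressing the EGFP-705 splicing reporter; GFP fluorescence per well restored by corrected splicing of the IVS2-705 intron in EGFP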
# Procedure, shortened: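 HeLa EGFP-705 reporter; 500 cells/well, o/n 37C 5% CO2; cpd 2 d; 488 ex/500-520 em laser scan; total peak GFP intensity/well. Ref: 500 nM […] antisense PNA.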
# Sequence of Cytochrome P450 2C19 (Homo sapiens) (P33261 whole entry, looked up): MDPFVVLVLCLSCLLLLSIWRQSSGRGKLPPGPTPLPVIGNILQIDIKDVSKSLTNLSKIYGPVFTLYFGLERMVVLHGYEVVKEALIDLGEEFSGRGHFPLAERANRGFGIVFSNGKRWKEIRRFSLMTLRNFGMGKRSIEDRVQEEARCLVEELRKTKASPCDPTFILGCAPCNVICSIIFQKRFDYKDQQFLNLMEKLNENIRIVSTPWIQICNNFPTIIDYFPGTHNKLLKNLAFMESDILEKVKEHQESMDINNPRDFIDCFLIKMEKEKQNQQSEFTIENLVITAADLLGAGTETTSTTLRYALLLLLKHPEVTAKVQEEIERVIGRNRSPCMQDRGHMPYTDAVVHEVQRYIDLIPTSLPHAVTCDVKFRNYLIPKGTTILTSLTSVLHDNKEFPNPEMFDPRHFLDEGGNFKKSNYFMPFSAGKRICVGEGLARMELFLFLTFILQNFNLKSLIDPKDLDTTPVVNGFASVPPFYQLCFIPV
smiles,measurement,setting,value
C[C@H]1COC(=O)[C@H]2CCCN2C(=O)[C@@H](C)COC(=O)[C@H](Cc2ccccc2)NC1=O,Potency,[1],inactive
same,activation,[2],-0.107%
CO[C@@H]1COC(=O)[C@H](C)NC(=O)C/C=C\[C@@H](C)[C@@H](NS(=O)(=O)c2ccc(C)cc2)COC(=O)C/C=C\[C@@H]1C,Potency,[1],inactive
CO/N=C\[C@@H](NS(=O)(=O)c1ccc(C)cc1)[C@H](C)/C=C\CC(=O)OC,Potency,[1],3.16 µM (active)
CC(=O)OC[C@@H]1O[C@H](C/C=N\O[C@@H](C)c2cn([C@H]3COC[C@H]3O)nn2)C=C[C@@H]1OC(C)=O,Potency,[1],inactive
CNCC(O)c1cccc(O)c1 (stereo unspecified),outcome,[3],inactive
same,outcome,[4],inactive
CC(=O)[C@]1(O)CCC2C3CC(C)C4=CC(=O)C=CC4(C)[C@@]3(F)C(O)C[C@]21C (stereo partly specified),outcome,[3],inactive
same,outcome,[4],inactive
Cc1ccc(S(=O)(=O)N[C@H]2COC(=O)C/C=C\[C@@H](C)[C@H](NS(=O)(=O)c3ccc(C)cc3)COC(=O)[C@H](C)NC(=O)C/C=C\[C@H]2C)cc1,Potency,[1],inactive
same,activation,[2],3.42%
